Source: PubChem
Cdc25B block: inhibitors of Cdc25B phosphatase catalytic domain, primary screen, biochemical, OMFP fluorescence; inhibition, %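 (compounds tested at 10 µM final in the well)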; recombinant Cdc25B, OMFP fluorescence Ex485/Em525; M-phase inducer phosphatase 2 (Homo sapiens), P30305; 65,000 compounds, 0.1% hits; in the data active = inhibition above about 50%
PLAP activator: PLAP enzyme activators, biochemical, luminescence, HTS | purified PLAP enzyme, luminescent substrate read-out; active compounds read high | activation fold at 20 µM | 96,000 compounds, 1.2% hits | AID 696, 2007; in the data active = activation fold above about 2
Target sequence (P05187 whole entry, looked up): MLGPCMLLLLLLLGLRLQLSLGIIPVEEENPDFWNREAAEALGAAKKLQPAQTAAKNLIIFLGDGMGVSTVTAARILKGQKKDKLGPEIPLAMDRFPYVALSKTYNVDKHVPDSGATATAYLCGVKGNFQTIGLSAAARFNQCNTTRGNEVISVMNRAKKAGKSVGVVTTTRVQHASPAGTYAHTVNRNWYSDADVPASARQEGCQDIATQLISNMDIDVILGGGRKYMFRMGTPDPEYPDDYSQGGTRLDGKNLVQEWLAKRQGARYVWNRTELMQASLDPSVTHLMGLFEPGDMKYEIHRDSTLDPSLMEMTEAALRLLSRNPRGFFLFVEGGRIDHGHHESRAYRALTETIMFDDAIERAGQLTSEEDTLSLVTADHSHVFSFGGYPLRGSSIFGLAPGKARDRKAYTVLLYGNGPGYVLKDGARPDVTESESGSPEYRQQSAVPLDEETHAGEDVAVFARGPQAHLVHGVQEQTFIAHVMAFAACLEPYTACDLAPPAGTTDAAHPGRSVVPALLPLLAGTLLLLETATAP
Hsp90 inh: tumor Hsp90 inhibitors, primary screen, cell lysate, fluorescence polarization, NCI-N417 lysate | AID 429, 2006 | 64,000 compounds, 0.35% hits | Heat shock protein HSP 90-alpha (Homo sapiens), P07900 | inhibition, % at 30 µM | Cy3B-geldanamycin FP displacement;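 active = inhibition above 50%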;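 also: 0% = tracer plus lysate wells and 100% = tracer alone without lysate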
MKP-1 inh: MKP-1 phosphatase inhibitors, primary screen, biochemical, in vitro; 65,000 compounds, 0.15% hits; recombinant MKP-1, OMFP hydrolysis fluorescence; inhibition, %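 (compounds tested at a single concentration somewhere between 10 and 100 µM)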; Dual specificity protein phosphatase 1 (Homo sapiens), P28562;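 active = inhibition above about 50%, limit read from the data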;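 also: 0% = DMSO max control wells and 100% = wells with enzyme stopped by NaOH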
TNAP act mid DEA: human TNAP enzyme activators, primary screen, biochemical, luminescent, intermediate phosphate acceptor level; AID 813, 2007; purified TNAP, CDP-star luminescence, 100 mM DEA, 30 min; active compounds read high; scale: 0 levamisole-inhibited, 1 vehicle-only enzyme; activation factor at 20 µM; 64,000 tested, under 10 active;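 active = activation factor of at least 2 at 20 µM, relative to controls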
HePTP inh: inhibitors of human HePTP phosphatase, primary screen, biochemical, absorbance, leukemia target; inhibition, % at 20 µM; AID 521, 2006; recombinant HePTP phosphatase activity, OD absorbance; 110,000 compounds, 0.64% hits; in the data active = inhibition above about 50%;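 also: plate controls were vehicle for no effect and reference inhibitor for full effect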
Active calls of the source: *; x = no result shown; ! = not active in a repeat. Rows were chosen to be rich in hits. Some 1.5% of all compounds tested hit in one or more screens of this group.

SMILES	Cdc25B block	PLAP activator	Hsp90 inh	MKP-1 inh	TNAP act mid DEA	HePTP inh
COC(=O)C1=CN(CCCN2CCCC2=O)C=C(C(=O)OC)C1c1ccccc1C(F)(F)F	-23	2.1*	-1	15	1.4	8
C=CCNC(=S)NNC(=O)c1ccc2c(c1)OCO2	x	2.2*	x	x	x	x
CCN(CC)CCNc1nc2c(c(=O)[nH]c(=O)n2C)n1CC(O)COc1ccc(Cl)cc1Cl (centres undefined)	-8	2*	0	-10	1	13
NC1=NC2(CCCCC2)n2c(nc3ccccc32)N1	4	1.3	-4	19	1	6
O=C(CSc1nnc(-c2ccc(F)cc2)o1)Nc1ccc(S(=O)(=O)N2CCCC2)cc1	-7	1	-5	30	0.9	7
O=C1NC(=Nc2ccc(O)cc2)S/C1=C\c1ccc([N+](=O)[O-])cc1	x	x	x	x	x	93*
Cc1cc(C)c(NC(=O)CN2C(=O)c3ccccc3C2=O)c(C)c1	x	x	x	x	x	4
O=C(CSc1ncn[nH]1)N(C1CCCCC1)C1CCCCC1	x	2*	x	x	x	x
COc1ccc2oc(=O)c(-c3csc(NC(=O)/C=C\C(=O)O)n3)cc2c1	x	x	x	x	x	0
CC(C)OC(=O)C1C(=O)CC(C)(O)C(C(=O)OC(C)C)C1c1ccc2c(c1)OCO2 (centres undefined)	x	x	x	x	x	-5
C=CCOc1ccc2c(C)cc(=O)oc2c1I	x	x	x	x	x	104*
CCCCNC(=O)Nc1nnc(-c2ccccc2)o1	x	2.1*	x	x	x	x
CCCOc1cccc(-c2cc(-c3n[nH]c(=S)n3CC)c3ccccc3n2)c1	x	1.4	x	x	x	x
O=C(O)c1ccccc1N=Nc1cc(-c2ccccc2)oc1O	x	x	x	x	x	101*
O=C(CSc1nnc(-c2ccc(Cl)cc2Cl)n1C1CCCCC1)N1CCCC1	x	2*	x	x	x	x
COc1ccc(OC)c(NC(=O)C(C)Oc2ccc(Cl)cc2Cl)c1 (centres undefined)	x	x	x	x	x	-6
COc1cccc(/C=N/Nc2nc(N3CCCCC3)nc(N3CCCCC3)n2)c1O	x	x	x	x	x	-9
CC1CCCCC1NS(=O)(=O)c1ccc(S(=O)(=O)NCc2ccncc2)cc1 (centres undefined)	-16	1.1	-1	81*	0.8	9
O=S(=O)(NNc1ccccc1)c1ccc2ccccc2c1	x	x	x	x	x	10
CC1CCCN(C(=O)COC(=O)c2n[nH]c3ccccc23)C1 (centres undefined)	-20	2*	-3	-2	0.8	-3
CCCC(=O)c1ccc(N2CCOCC2)c(F)c1	-11	2.1*	-5	10	0.9	-6
S=c1[nH]nc(-c2cc(-c3ccco3)[nH]n2)n1-c1ccccc1	x	2.1*	x	x	x	x
O=C(c1sc2ccccc2c1Cl)N(Cc1ccco1)C1CCS(=O)(=O)C1 (centres undefined)	4	1.5	54*	-15	0.9	2
CCn1c(-c2cc(-c3cc(OC)ccc3OC)nc3ccccc23)n[nH]c1=S	x	2.3*	x	x	x	x
Clc1ccc(OCc2nnc(SCc3nc4ccccc4[nH]3)n2Cc2ccco2)cc1	-2	1.4	-7	6	1.1	16
SMILES	Cdc25B block	PLAP activator	Hsp90 inh	MKP-1 inh	TNAP act mid DEA	HePTP inh
O=C(/C=C/c1ccc([N+](=O)[O-])cc1)Nc1ccccc1C(=O)Nc1cccc(C(=O)O)c1	x	x	x	x	x	18
COc1ccc(C(=O)NNC(=O)c2ccccc2OC)cc1OC	x	x	x	x	x	-12
CC(C)Oc1ccc(C(=O)NCc2cccnc2)cc1	-11	1	-2	0	0.9	104*!
Cc1ccc2nc(C(O)C(O)c3nc4ccc(C)cc4[nH]3)[nH]c2c1 (centres undefined)	5	2.1*	2	-2	1.4	6
Cc1ccc(-c2ccc(/C=N\NC(=O)C3C(=O)NCC3c3ccccc3)o2)cc1Cl (centres undefined)	x	2.1*	x	x	x	x
CC(=O)NC(NC(C)=O)c1ccc(Br)cc1	2	1.1	1	-7	x	x
Cn1c(SCc2nc3ccccc3[nH]2)nnc1-c1cnccn1	-3	1.3	-1	22	0.8	-1
CC(=O)NCCn1c(SCc2ccc(C)cc2C)nc2ccccc2c1=O	x	2.5*	x	x	x	x
O=C1NCC(c2ccccc2)C1C(=O)N/N=C\c1ccc(-c2cccc(Cl)c2Cl)o1 (centres undefined)	x	1.7	x	x	x	x
COc1ccc(/C=N/OCC(=O)N=Nc2c(O)n(CN(C)C)c3ccc(Br)cc23)cc1	x	x	x	x	x	104*
Cc1cc(OCC(=O)Nc2cc(Cl)cc(Cl)c2)ccc1Br	x	x	x	x	x	2
CCC(Oc1ccccc1)C(=O)Nc1ccc(Cl)c([N+](=O)[O-])c1 (centres undefined)	x	x	x	x	x	-8
Cc1ccc(/C=C2\C(=O)NC(=S)N(c3ccc(Br)cc3)C2=O)o1	x	x	x	x	x	33
Cc1ccc(N2C(=O)C3C4CC(=O)C(c5ccccc54)C3C2=O)cc1 (centres undefined)	x	1.2	x	x	x	5
CCCC(C)N(CC)CCNc1cc(OC)cc2cccnc12 (centres undefined)	x	x	46	x	x	x
CCC(OC(=O)CC1Sc2ccccc2NC1=O)C(=O)NCC1CCCO1 (centres undefined)	-6	2*	0	-3	0.9	7
O=C1CCC(=O)N1c1nc2n(n1)C(c1ccccc1)C=C(c1ccc(Br)cc1)N2 (centres undefined)	0	2*	2	1	1	8
O=C(c1ccc(N2CCN(C(=O)c3ccccc3Br)CC2)cc1)c1cccc(F)c1	x	x	x	x	x	102*
COc1ccc(OC)c(NC(=S)NC(=O)c2ccc(Cl)cc2)c1	x	x	x	x	x	5
COC(=O)c1sc(NC(=O)/C=C/c2cccc([N+](=O)[O-])c2)c(C(=O)OC)c1C	x	x	x	x	x	6
CC1=NN(C(=O)c2cccc(Cn3nc(C)c([N+](=O)[O-])c3C)c2)C(O)(C(F)(F)F)C1 (centres undefined)	x	2.1*	x	x	x	x
COc1cccc(NC2=NC3(CCCCC3)N=C(N)N2)c1	-8	2.8*	-3	2	1	4
COc1cc(/C=C(\C#N)C(N)=O)ccc1O	x	x	x	x	x	-6
C/C(=N\NC(=O)COc1ccc(Cl)cc1Cl)c1cccnc1	x	x	x	x	x	8
O=C(N/N=C\c1ccccc1Br)c1cnccn1	x	x	x	x	x	8
SMILES	Cdc25B block	PLAP activator	Hsp90 inh	MKP-1 inh	TNAP act mid DEA	HePTP inh
O=C1NN(c2ccccc2)C(=O)/C1=C\c1ccccc1O	x	x	x	x	x	8
C[C@@H](NC(=O)/C(C#N)=C/c1ccc(O)c(O)c1)c1ccccc1	x	x	77*	x	x	x
CCn1c(-c2cc(-c3ccc(OC(C)C)cc3)nc3ccccc23)n[nH]c1=S	x	2.2*	x	x	x	x
CCN(CC)c1nc(OCCNC(=O)Nc2ccccc2)nc(N(CC)CC)n1	x	2.1*	x	x	x	x
CCOc1ccc(C(=O)Nc2ccc(NC(=O)c3ccco3)c(OC)c2)cc1[N+](=O)[O-]	x	x	x	x	x	104*
Cc1cc(C)cc(OCC(=O)NNC(=O)c2cc(C)[nH]n2)c1	x	2.7*	x	x	x	x
